Key:
Test in all cases: log2 ratio of Biotin-Ahx-Ub-VS probe labelling (fragment/DMSO); higher = less target engagement (more negative = stronger competition), active = hit call of the paper (q ≤ 0.05, log2 ratio ≤ -1)
Details in all cases: compound concentration: 200 uM; treatment time: 3 h
USP42 = target: T1, USP42 (UniProt Q9H9J4)
T1 sequence (whole entry): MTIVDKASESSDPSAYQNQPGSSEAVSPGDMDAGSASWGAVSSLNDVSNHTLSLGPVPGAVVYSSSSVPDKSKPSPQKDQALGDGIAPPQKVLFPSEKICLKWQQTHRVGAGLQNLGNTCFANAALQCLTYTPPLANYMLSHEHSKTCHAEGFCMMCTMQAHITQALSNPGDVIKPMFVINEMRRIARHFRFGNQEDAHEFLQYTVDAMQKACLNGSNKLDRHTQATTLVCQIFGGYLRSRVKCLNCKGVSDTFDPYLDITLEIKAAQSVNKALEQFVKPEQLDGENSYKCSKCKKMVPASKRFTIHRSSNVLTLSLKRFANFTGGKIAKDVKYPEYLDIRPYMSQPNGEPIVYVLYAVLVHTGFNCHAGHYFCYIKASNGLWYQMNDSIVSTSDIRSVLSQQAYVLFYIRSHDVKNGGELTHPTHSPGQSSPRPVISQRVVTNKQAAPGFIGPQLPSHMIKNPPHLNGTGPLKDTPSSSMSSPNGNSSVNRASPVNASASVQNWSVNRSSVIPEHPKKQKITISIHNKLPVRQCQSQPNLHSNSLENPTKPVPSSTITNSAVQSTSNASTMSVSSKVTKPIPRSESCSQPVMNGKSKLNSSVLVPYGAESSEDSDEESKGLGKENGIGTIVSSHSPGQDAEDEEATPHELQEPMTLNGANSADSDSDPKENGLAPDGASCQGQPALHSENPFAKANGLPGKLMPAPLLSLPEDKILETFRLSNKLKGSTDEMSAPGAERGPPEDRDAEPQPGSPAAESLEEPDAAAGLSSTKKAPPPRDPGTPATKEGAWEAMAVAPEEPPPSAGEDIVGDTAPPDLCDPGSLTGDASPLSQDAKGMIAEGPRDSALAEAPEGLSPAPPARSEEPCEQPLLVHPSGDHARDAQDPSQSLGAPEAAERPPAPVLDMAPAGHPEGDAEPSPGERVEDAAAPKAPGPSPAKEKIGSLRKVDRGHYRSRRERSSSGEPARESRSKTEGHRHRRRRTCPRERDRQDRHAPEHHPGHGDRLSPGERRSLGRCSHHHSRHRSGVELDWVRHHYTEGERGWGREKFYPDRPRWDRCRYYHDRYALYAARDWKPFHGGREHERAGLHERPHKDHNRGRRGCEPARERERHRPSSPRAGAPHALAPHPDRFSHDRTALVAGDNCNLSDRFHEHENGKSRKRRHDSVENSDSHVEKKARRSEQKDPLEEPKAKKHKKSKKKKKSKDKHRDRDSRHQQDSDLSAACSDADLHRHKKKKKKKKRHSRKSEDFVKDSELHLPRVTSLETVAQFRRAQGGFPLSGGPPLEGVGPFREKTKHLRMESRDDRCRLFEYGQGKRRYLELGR
In short: (§1)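 HEK293T lysate, 495 µg per sample in Tris/CHAPS/IGEPAL buffer with protease inhibitors, was treated in triplicate with fragment at 200 µM or vehicle for 3 h and then with Biotin-Ahx-Ub-VS at 0.5 µM final for 1 h. Labelled DUBs were NeutrAvidin-enriched, digested with LysC and trypsin, and run by diaPASEF LC-MS/MS. Spectronaut label-free quantities were global-median-normalised, and values are average log2 fragment/vehicle ratios by unpaired t-test on proteins with ≥2 unique peptides.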

USP46 = USP46 (UniProt P62068)
In short: as §1

USP47 = target: T2, USP47 (UniProt Q96K76)
T2 sequence (whole entry): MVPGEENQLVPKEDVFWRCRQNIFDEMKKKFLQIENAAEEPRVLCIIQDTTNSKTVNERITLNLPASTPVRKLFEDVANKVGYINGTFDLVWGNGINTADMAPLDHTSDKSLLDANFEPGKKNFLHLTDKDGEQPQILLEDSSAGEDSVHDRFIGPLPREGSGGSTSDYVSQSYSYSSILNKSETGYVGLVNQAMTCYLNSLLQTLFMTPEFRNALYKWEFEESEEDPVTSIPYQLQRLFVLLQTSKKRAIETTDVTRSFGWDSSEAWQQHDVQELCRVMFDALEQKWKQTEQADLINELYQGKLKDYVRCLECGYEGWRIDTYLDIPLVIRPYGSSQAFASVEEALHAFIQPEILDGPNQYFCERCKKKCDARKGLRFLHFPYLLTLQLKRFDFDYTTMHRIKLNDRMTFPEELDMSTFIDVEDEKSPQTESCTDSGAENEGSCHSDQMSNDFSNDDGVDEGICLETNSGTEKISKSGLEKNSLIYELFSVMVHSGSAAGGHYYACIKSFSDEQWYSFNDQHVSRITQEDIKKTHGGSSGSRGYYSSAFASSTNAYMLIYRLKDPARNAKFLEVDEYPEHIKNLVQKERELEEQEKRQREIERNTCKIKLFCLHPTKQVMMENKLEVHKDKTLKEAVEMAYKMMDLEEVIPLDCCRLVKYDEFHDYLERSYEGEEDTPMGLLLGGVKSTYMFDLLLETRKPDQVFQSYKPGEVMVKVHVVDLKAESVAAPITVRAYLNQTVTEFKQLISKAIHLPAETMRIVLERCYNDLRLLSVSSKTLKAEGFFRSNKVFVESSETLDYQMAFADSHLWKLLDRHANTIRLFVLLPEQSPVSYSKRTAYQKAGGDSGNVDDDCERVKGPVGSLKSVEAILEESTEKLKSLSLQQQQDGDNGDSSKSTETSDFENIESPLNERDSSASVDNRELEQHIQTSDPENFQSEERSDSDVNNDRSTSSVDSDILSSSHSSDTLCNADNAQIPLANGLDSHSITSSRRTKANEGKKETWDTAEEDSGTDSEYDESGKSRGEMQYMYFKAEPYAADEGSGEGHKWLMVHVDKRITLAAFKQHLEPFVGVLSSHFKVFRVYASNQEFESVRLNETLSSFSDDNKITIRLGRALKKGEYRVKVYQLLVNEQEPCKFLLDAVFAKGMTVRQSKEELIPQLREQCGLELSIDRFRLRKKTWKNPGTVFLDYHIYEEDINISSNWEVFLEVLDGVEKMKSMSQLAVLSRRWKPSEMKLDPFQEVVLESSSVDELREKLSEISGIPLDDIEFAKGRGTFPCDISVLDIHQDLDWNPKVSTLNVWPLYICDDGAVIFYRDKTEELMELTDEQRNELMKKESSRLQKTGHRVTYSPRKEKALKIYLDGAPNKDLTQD
In short: as §1

USP48 = target: T3, USP48 (UniProt Q86UV5)
T3 sequence (whole entry): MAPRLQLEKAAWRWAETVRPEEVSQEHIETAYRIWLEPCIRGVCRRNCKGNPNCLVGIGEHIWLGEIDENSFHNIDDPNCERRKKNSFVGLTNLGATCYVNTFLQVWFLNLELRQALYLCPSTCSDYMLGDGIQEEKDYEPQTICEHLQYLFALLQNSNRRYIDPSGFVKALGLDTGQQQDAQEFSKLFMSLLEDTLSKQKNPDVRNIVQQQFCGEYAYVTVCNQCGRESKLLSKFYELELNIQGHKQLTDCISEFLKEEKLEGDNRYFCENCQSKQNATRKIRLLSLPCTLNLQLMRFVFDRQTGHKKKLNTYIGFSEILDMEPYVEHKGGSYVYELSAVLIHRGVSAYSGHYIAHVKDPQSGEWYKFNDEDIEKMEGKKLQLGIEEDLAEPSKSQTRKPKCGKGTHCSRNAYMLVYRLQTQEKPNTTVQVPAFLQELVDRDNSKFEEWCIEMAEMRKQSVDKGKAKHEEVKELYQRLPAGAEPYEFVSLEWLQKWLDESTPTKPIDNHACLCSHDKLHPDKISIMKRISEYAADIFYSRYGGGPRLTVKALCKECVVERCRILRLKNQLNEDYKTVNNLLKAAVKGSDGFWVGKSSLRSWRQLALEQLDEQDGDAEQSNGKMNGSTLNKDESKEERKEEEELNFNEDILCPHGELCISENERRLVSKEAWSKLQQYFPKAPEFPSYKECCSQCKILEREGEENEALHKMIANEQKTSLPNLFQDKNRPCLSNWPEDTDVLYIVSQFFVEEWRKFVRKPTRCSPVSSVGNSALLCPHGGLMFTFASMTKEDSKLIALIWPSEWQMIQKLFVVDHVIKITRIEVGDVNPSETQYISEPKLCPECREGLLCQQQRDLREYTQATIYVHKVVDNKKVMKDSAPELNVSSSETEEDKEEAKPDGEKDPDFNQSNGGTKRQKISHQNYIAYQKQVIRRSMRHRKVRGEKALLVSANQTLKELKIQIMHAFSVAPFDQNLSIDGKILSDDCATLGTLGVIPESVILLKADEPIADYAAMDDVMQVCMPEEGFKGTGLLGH
In short: as §1

USP5 = target: T4, USP5 (UniProt P45974)
T4 sequence (whole entry): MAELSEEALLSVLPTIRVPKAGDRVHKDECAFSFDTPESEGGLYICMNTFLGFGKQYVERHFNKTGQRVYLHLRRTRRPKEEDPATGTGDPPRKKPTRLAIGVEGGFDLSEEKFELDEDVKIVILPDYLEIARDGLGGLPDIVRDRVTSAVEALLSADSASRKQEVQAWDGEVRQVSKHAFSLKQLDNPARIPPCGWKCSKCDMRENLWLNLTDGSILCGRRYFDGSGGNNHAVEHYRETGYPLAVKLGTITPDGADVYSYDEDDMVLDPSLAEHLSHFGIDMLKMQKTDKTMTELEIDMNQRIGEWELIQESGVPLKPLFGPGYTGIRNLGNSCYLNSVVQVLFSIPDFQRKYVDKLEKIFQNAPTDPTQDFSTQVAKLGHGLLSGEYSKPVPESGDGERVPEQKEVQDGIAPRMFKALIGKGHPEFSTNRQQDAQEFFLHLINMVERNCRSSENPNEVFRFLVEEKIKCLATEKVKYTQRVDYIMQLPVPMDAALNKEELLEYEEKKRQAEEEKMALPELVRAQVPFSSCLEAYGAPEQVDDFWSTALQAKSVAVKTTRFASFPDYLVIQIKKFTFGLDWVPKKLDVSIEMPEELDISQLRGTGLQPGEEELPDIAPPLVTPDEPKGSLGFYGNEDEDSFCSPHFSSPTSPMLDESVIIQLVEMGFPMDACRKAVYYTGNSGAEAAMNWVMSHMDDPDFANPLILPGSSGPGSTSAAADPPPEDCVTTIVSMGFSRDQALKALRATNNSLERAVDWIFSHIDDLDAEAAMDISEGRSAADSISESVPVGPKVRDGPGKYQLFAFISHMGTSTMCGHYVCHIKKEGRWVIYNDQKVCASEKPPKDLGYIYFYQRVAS
In short: as §1

USP54 = USP54 (UniProt Q70EL1)
In short: as §1

USP7 = USP7 (UniProt Q93009)
In short: as §1

USP8 = target: T5, USP8 (UniProt P40818)
T5 sequence (whole entry): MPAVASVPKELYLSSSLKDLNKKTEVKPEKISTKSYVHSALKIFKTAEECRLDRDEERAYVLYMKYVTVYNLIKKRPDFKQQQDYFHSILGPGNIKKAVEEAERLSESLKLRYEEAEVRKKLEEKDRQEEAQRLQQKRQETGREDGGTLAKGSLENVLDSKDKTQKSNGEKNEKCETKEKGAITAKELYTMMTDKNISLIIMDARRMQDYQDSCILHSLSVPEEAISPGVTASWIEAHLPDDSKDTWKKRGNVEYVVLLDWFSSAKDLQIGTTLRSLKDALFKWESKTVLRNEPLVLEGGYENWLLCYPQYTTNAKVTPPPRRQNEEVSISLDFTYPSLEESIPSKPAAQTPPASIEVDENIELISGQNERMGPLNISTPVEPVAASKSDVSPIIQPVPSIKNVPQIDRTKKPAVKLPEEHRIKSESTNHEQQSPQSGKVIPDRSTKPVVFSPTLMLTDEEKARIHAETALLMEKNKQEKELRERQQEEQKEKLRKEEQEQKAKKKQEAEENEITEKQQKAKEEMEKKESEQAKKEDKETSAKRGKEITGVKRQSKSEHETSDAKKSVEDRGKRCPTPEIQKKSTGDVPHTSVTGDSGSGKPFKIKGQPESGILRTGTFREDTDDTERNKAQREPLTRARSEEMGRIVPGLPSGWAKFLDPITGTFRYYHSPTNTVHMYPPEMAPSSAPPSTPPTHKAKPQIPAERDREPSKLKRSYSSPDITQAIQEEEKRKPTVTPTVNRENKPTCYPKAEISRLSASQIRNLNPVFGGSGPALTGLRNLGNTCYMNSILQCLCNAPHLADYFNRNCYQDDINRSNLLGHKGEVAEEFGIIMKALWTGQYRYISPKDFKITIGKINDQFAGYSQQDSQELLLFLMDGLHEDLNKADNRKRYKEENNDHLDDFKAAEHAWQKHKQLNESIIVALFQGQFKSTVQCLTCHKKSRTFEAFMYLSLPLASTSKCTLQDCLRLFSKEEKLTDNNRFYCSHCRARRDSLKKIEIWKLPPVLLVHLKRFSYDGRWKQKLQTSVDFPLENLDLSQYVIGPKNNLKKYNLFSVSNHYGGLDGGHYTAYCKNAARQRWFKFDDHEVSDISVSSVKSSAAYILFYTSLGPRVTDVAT
In short: as §1

USP9X = USP9X (UniProt Q93008)
In short: as §1

UniProt O00487 = target: UniProt O00487
In short: as §1

Measured: log2 ratio of Biotin-Ahx-Ub-VS probe labelling

Sequence of USP46 (P62068 whole entry): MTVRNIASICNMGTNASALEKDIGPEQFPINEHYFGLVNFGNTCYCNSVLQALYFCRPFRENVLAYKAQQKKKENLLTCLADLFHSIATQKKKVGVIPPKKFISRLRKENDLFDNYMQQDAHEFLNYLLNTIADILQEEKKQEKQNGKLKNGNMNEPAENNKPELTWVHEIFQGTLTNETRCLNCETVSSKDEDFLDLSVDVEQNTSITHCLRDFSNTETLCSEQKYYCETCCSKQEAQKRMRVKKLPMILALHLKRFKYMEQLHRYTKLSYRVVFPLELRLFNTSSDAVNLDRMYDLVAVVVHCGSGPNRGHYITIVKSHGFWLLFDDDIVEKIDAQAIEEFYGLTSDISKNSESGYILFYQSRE
Sequence of USP54 (Q70EL1 whole entry): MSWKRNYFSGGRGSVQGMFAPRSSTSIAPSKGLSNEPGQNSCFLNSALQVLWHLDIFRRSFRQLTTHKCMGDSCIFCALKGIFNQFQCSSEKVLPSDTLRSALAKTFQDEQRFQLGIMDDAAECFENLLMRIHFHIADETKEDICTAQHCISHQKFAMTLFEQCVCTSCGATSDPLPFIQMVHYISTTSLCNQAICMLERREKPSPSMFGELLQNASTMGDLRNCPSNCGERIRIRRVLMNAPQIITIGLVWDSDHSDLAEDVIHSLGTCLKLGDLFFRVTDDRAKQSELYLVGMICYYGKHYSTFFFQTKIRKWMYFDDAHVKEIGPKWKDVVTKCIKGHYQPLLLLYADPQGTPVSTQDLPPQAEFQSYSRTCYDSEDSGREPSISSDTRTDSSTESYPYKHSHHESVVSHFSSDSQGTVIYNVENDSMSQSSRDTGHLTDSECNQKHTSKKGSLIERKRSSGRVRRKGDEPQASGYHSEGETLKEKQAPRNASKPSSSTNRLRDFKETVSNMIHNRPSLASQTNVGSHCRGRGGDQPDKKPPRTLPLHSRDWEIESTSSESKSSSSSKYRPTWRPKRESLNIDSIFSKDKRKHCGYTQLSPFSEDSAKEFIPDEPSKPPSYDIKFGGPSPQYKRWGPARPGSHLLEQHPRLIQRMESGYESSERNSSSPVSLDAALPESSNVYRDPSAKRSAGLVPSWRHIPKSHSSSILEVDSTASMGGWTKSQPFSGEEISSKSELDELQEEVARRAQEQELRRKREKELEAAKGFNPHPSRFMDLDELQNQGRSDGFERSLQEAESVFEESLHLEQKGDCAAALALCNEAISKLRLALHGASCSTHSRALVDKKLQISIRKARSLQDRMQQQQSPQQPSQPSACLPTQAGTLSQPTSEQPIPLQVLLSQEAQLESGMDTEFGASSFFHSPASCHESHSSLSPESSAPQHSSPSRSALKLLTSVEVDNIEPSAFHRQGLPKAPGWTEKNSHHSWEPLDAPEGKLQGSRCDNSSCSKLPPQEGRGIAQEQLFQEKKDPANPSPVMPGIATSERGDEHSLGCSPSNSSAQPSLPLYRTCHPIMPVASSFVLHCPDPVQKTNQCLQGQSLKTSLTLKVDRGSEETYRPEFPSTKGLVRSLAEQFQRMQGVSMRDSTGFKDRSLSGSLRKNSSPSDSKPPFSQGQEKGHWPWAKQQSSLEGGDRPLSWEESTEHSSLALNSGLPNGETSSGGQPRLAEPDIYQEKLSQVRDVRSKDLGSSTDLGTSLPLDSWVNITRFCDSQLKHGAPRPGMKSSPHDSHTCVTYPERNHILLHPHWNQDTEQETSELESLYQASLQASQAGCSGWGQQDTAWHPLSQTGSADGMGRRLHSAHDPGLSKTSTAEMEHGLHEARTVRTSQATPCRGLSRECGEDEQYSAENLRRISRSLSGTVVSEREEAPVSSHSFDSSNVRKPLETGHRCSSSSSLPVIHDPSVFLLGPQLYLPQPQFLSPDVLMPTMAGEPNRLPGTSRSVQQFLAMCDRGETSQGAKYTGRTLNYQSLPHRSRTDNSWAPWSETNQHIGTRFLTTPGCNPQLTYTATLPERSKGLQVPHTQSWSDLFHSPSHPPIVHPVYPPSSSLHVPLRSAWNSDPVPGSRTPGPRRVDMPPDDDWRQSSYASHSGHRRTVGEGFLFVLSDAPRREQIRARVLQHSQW
Sequence of USP7 (Q93009 whole entry, looked up): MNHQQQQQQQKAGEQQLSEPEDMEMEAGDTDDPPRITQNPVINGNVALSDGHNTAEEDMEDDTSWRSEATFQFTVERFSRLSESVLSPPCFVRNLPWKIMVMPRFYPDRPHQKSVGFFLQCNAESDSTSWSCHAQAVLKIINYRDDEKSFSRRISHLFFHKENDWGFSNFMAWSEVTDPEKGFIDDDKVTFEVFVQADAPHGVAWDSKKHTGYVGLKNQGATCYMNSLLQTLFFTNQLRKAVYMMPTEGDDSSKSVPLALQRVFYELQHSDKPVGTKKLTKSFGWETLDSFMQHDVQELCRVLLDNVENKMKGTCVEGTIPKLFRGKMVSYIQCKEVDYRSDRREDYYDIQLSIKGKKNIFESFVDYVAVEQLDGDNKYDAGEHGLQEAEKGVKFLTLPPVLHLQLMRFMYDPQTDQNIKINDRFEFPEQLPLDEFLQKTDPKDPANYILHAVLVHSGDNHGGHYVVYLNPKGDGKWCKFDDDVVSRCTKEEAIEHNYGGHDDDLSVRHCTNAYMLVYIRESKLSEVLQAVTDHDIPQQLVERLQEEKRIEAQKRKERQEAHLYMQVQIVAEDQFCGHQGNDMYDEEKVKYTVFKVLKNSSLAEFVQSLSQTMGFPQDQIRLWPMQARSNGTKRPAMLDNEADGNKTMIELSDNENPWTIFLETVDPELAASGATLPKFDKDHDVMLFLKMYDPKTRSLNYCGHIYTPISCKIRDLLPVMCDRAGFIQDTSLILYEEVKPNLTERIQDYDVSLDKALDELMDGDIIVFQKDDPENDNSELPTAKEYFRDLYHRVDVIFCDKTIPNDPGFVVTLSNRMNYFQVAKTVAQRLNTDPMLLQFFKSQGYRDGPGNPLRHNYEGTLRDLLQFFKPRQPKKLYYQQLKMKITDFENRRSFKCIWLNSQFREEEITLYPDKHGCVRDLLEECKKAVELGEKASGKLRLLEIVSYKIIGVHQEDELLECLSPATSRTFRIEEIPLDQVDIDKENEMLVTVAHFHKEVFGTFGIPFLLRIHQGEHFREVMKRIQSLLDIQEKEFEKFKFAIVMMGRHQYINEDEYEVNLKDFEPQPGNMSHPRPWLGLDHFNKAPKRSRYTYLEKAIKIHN
Sequence of UniProt O00487 (O00487 whole entry): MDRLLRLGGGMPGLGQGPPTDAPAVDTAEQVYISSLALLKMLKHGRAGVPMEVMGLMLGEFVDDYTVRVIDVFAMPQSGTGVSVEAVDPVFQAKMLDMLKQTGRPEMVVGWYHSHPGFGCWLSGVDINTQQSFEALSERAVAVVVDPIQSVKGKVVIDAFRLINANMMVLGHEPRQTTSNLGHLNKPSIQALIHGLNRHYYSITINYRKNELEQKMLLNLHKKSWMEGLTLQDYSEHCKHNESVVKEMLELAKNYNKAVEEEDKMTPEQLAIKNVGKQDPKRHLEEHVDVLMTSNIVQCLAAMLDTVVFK

Cc1ccc(N2CCC(NC(=O)CCl)C2=O)cc1 (stereo not given)
inactive: USP42 -0.0605 | USP46 0.123 | USP47 -0.186 | USP48 0.139 | USP5 0.412 | USP54 0.213 | USP7 -0.0706 | USP8 0.0227 | USP9X -0.0231 | UniProt O00487 -0.129
